Assay [1] is described as follows: qHTS assay to identify small molecules that stimulate interleukin-8 (IL-8) secretion (AID 651758; active means well fitted activation curve with a large enough effect in the signal ratio; the % refers to the signal ratio). The essentials:
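Secreted IL-8 measured homogeneously by TR-FRET (two labelled anti-IL-8 antibodies, 1-3 h at room temperature) after a 16 h, 37 C compound treatment of THP-1 cells at 2000 cells/well.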
(In general: qHTS replaces the single test concentration by a dilution series.)

The target of assay [2] is Bile acid receptor (Homo sapiens) (UniProt Q96RI1). Briefly: qHTS assay for small molecule antagonists of farnesoid X receptor signaling (AID 588526). The method in brief: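 Beta-lactamase reporter antagonist mode: HEK293T FXR-UAS-bla cells, titrated compound, CDCA stimulation, 16 h 37 C, CCF4 dye 2 h RT. Data normalized to CDCA 50 uM and DMSO; Hill-fit IC50.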
Assay [3] has the same target. In words: qHTS assay for small molecule agonists of farnesoid X receptor signaling (AID 588527). Further: series mostly up to about 77 µM. The note with it: HEK293T FXR-UAS-bla, beta-lactamase ratio, 16 h; active compounds read high. The method in brief: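 Agonist-mode beta-lactamase reporter in GeneBLAzer FXR-UAS-bla HEK293T cells, titration up to 92 uM, 16 h exposure at 37 C, CCF4 fluorescence. Response scaled to DMSO (0%) and 100 uM chenodeoxycholic acid (100%), then Hill-fitted for EC50 and efficacy.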

Assay [4] has as its target Androgen receptor (Homo sapiens) (UniProt P10275). Briefly: qHTS assay for small molecule agonists of androgen receptor signaling (AID 588515; active means well fitted curve in the direction sought with a large enough effect in the signal ratio, with a control signal flat; the % refers to the signal ratio). The note with it: AR-UAS-bla HEK293, beta-lactamase ratio, agonist 16 h; active compounds read high. The method in brief:
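Stimulation of an AR-responsive β-lactamase reporter in GripTite HEK293 cells was measured after 16 h compound exposure at 37 °C, via CCF4 fluorescence after 2 h RT. EC50 from Hill fits, normalized to R1881 at 30 nM.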

For assay [5] the target is unchanged. Briefly: qHTS assay for small molecule antagonists of androgen receptor signaling (AID 588516; active means well fitted curve in the direction sought with a large enough effect in the signal ratio, with a control signal flat, not every such curve was filed as active; the % refers to the signal ratio). The essentials:
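Antagonist-mode qHTS: inhibition of R1881 (10 nM)-driven beta-lactamase expression in GripTite HEK 293 cells is measured after 16 h; values are Hill-derived IC50s normalized between R1881 and DMSO wells.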

The target of assay [6] is Cytochrome P450 3A4 (Homo sapiens) (UniProt P08684). Briefly: qHTS Assay for Activators of Cytochrome P450 3A4 (AID 885; active means well fitted curve in the direction sought with a large enough effect; an effect the other way counts as inactive or inconclusive; further: nearly all actives have a fitted effect of over 65% in size). The method in brief:
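Luminescent readout of luciferin formed from 25 uM Luciferin-PPXE (KM level) by 20 nM CYP3A4 in 200 mM KPO4, with 60 min NADPH-driven reaction at room temperature after 10 min compound exposure. Ketoconazole (57 uM) defined 100% inhibition.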

Assay [7] in a line: Confirmation and Secondary Assay for Modulators of Hemoglobin Beta Chain Splicing at IVS2 654 locus (AID 910; active means well fitted curve in the direction sought with a large enough effect; an effect the other way counts as inactive or inconclusive;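 further: HeLa cells stably carrying EGFP split by mutant beta-globin IVS2-654 intron; per-well total GFP intensity by laser scanning cytometry after 2-day treatment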). The method in brief: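 Readout: per-well total peak green fluorescence (488 nm ex, 500–520 nm em) from objects 5–250 µm, reflecting correct splicing of an EGFP-654 reporter. Compounds were applied for 2 days at 37 °C to overnight-plated HeLa EGFP-654 cells; controls were DMSO and 500 nM IVS2-654 PNA.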

The nature of assay [8]: Confirmation and Secondary Assay for Modulators of Hemoglobin Beta Chain Splicing at IVS2 705 locus (AID 930; active means well fitted curve in the direction sought with a large enough effect; an effect the other way counts as inactive or inconclusive;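 further: HeLa cells stably expressing the EGFP-705 splicing reporter; GFP fluorescence per well restored by corrected splicing of the IVS2-705 intron in EGFP; series mostly up to about 46 µM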). The text has this:
NIH Chemical Genomics Center [NCGC] NIH Molecular Libraries Screening Centers Network [MLSCN] MLSCN Grant: 1 X01 MH080684-01 PI Name: Dr. Ryszard Kole NCGC Assay Overview: Modulation of Alternative Splicing as Therapy Abnormal splicing is associated with a number of diseases, including cancer and genetic diseases such as cystic fibrosis, muscular dystrophy and beta-thalassemia. Alteration of disease associated splicing patterns provides a promising target for treatment. […] Mutations in the second intron of the b-globin gene at positions 654 or 705 are clinically relevant and cause mis-splicing which results in an out of frame gene product. […] EGFP-705 HeLa Cells as screen system. HeLa cell lines were stably transfected with a construct in which the EGFP (enhanced green fluorescent protein) cDNA was interrupted by the second intron of the beta-globin gene (IVS2-705). The ISV2 intron contains mutations which cause mis-splicing of EGFP and premature termination of EGFP which results in a nonfluorescent protein product. […] Expression of the transgene was driven by the CMV promoter. We concluded that a low molecular weight compound, which restored correct splicing of intron 2 would also generate functional EGFP protein, resulting in a fluorescent signal. Thus, the HeLa cells that express the EGFP-705 construct can be used for validation of splice site specificity of compounds identified in primary screening of the ISV2 654 construct.
NCGC Assay Protocol Summary: Confirmatory Screening. Freshly thawed HeLa EGFP-705 cells were seeded in 5 ul of optimem media (Invitrogen) containing 2 % fetal calf serum (Hyclone) and 1x penicillin/streptomycin (Invitrogen) at a concentration of 500 cells per well in 1536-well plates. Cells were incubated overnight at 37C in 5% CO2. The next day, cells were treated with DMSO, 500 nM antisense ISV2 654 PNA control oligo, or library compound and allowed to grow at 37C in 5% CO2 for 2 days. The PNA oligo blocked the mutation site in the intron and allowed proper (wild type) splicing to occur, resulting in full length EGFP expression and also allowed for optimization of the assay parameters. Plates were read in the Acumen Explorer (TTP Labtech) using 488 nm laser excitation and 500-520 nm emission PMT filter in a 1 x 8 uM capture mode. Fluorescnet objects ranging in size from 5 to 250 uM were measured and the total peak GFP intensity for each well was used for data analysis. Keywords: Thalassemia, beta-thalassemia, beta-globin, EGFP, ISV2 654, ISV2 705, SSO, PNA, antisense, splicing, MLSMR, MLSCN, NIH Roadmap, qHTS, NCGC

Assay [9] concerns the target Ubiquitin carboxyl-terminal hydrolase 1 (Homo sapiens) (UniProt O94782). Briefly: Inhibitors of USP1/UAF1: Pilot qHTS (AID 504865; active means well fitted curve in the direction sought with a large enough effect; an effect the other way counts as inactive or inconclusive;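 further: rhodamine fluorescence freed from ubiquitin-rhodamine substrate followed over time; top concentration of the series differs between compounds; nearly all actives have a fitted effect of over 35% in size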). The essentials: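 Kinetic fluorescence assay: 1nM USP1/UAF1, 15 min compound preincubation, then 150nM Ub-Rho; 480/540 nm.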

Several values for one entry are separate records, joined by “and”; a condition that tells them apart may be missing. Equal values may be shown once. A number with no mark means an inactive call. Inconclusive results are not listed. Entries that show only a call come without a potency. Activity calls are given as the source filed them. Unless noted, the call rests on the fitted dose curve.

Chain of Bile acid receptor (Homo sapiens) (Q96RI1 whole entry, looked up): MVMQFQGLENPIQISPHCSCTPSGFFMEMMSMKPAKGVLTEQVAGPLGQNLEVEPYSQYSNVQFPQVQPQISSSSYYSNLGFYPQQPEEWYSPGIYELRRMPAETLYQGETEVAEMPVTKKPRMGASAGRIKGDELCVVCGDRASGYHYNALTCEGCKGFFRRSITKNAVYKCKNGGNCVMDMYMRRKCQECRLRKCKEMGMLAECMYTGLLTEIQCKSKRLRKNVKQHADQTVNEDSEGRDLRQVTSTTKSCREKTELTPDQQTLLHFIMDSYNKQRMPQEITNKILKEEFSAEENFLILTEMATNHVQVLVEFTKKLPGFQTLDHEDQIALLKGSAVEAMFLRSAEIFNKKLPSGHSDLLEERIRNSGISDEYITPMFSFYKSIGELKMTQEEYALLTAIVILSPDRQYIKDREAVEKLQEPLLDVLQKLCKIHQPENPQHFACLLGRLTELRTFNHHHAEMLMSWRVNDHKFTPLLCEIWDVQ
Chain of Androgen receptor (Homo sapiens) (P10275 whole entry, looked up): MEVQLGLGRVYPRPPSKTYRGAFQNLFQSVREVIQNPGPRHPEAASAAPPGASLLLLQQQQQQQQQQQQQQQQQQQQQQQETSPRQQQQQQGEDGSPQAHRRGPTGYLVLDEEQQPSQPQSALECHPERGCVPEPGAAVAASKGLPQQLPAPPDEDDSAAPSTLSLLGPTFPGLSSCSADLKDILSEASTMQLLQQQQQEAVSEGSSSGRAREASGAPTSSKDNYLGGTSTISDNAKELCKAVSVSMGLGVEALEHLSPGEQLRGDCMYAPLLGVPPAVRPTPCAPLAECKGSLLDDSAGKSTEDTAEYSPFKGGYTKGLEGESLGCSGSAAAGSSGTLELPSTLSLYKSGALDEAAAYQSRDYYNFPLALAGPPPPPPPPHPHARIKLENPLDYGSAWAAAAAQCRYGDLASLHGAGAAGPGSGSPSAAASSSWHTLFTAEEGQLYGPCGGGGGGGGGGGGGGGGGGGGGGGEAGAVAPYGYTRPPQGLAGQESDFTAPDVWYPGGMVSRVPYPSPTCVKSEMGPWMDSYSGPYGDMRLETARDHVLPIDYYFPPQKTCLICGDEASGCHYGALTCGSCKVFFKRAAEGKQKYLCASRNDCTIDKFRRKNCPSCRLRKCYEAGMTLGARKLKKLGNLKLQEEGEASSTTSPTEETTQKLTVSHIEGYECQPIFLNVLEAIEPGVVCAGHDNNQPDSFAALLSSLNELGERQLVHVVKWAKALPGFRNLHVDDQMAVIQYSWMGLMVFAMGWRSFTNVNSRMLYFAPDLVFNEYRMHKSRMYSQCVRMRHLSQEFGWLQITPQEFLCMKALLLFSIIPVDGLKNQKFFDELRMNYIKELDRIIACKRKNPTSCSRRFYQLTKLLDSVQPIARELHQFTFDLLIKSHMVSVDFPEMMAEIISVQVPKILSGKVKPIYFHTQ
Chain of Cytochrome P450 3A4 (Homo sapiens) (P08684 whole entry, looked up): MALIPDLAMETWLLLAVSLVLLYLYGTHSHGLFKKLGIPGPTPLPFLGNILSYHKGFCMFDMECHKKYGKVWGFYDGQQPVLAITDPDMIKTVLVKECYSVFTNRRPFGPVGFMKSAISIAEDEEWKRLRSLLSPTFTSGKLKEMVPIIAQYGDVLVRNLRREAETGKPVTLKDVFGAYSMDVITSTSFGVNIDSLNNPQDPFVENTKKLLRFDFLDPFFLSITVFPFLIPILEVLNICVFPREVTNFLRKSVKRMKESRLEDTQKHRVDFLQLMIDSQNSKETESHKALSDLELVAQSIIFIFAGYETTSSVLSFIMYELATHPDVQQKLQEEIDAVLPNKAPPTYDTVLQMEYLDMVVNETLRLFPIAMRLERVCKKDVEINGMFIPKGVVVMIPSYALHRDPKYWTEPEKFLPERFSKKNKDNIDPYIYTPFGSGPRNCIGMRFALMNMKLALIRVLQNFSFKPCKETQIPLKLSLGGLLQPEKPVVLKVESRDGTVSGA
Chain of Ubiquitin carboxyl-terminal hydrolase 1 (Homo sapiens) (O94782 whole entry, looked up): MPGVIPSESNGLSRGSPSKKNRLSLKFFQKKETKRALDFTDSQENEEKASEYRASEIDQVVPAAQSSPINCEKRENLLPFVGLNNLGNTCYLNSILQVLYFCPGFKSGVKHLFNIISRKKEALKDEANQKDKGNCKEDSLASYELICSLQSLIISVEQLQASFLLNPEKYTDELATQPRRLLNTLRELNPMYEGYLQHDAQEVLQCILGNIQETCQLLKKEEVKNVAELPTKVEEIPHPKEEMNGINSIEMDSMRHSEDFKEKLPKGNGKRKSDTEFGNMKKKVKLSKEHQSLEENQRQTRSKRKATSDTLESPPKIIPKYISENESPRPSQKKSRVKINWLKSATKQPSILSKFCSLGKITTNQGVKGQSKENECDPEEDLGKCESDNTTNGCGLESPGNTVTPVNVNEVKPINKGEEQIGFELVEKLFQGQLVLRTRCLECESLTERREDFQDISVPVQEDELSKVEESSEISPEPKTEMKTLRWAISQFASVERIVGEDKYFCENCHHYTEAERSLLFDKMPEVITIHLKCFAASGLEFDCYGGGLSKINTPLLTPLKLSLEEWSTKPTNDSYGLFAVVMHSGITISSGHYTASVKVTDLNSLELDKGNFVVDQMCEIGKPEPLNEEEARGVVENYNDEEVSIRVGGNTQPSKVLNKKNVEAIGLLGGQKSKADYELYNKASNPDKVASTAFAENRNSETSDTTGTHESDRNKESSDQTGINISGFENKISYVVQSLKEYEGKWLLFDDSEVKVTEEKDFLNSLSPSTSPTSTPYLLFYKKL

For `ClC(Cl)(Cl)C(Cl)(Cl)Cl`, the Potency entry in [1] was “inactive”.

Turning to `CCCBr`, in [2], the outcome was inactive. Also, the activation in [3] was -1.67%. The Potency result in assay [1] was “inactive”.

Take `CCC(Cl)[N+](=O)[O-]` (stereo not given): the compound was classed as inactive in assay [2]. Moreover, in assay [3], the activation was -1.12%. Besides, the Potency entry in assay [1] was “inactive”.

Regarding `CC(C)(OOC(C)(C)c1ccccc1)c1ccccc1`, the activation is 9.96% in assay [4]; 3.57% and 3.43% in assay [3]. The compound was classed as inactive in [5] and in assay [2].

Regarding `CN(C)C(=O)Cl`, the Potency entry in assay [1] was “inactive”.

Regarding `O=[N+]([O-])c1cc(Cl)c(Cl)cc1Cl`, the Potency result in assay [1] is “inactive”.

As to `ClCCBr`, the Potency entry in assay [1] is “inactive”.

`CCCCOC(C)=O`: the outcome in assay [2] was inactive. Moreover, the activation in assay [3] is 1.21%.

On to `OC[P+](CO)(CO)CO`, for which the Potency entry in [1] is “inactive”.

For `C=CC(=O)OCC(C)C`, the Potency result in [1] is “inactive”.

For the compound `C=C(C)CCl`, the results for the activation in assay [4] and in assay [3] were 8.69% and -1.8%, respectively. Also, the compound was called inactive in assay [5] and in assay [2].

With `Oc1c(Cl)c(Cl)cc(Cl)c1Cl`, the activation in [4] is -20.1%; in assay [3], 3.3%.

`Cc1ccc2c(c1N)C(=O)c1ccccc1C2=O`: the Potency result in [6] was “inactive”. Further, in assay [2], the compound was called inactive. In [3], the activation is -0.569% and 1.06%.

As to `CSSC`, in assay [1], the Potency result was “inactive”.

Take `O=Cc1ccc2c(c1)OCO2`: the result in assay [2] was inactive. Also, the activation in assay [3] was 0.344%. The Potency result in assay [1] is “inactive”.

As to `CN(C)c1ccc(N)cc1`, the Potency result in assay [6] was “inactive”. For the same compound, the activation in assay [4] is -5.02%.

Turning to `O=C(O)C(Cl)(Cl)Br`, the result in assay [2] was inactive. In addition, the activation in assay [3] was -1.03%.

For the compound `C=COC(C)=O`, the Potency entry in assay [1] was “inactive”.

For the compound `Cl/C=C/CCl`, in assay [1], the Potency entry is “inactive”.

For the compound `CCCCCc1cc(O)cc(O)c1`, the Potency entry in assay [6] and in assay [1] was “inactive” throughout. Moreover, in assay [2], the compound was called inactive. In addition, the activation in [3] is 2.26%.

On to `CCCCC(=O)Cl`, for which the outcome in assay [2] was inactive. Also, the activation in assay [3] was 3.38%.

With `CN1CSC(=S)N(C)C1`, the activation in assay [3] is 0.811% and -0.41%.

Consider `O=[N+]([O-])c1c(Cl)c(Cl)c(Cl)c(Cl)c1Cl`, for which the activation in assay [4] was 15.3% and 4.1%. Moreover, the result in assay [5] was inactive.

Take `N#CC(Br)Br`: in [3], the activation was -0.424%.

For `O=[N+]([O-])/C=C/c1ccccc1`, the call in [2] was inactive. The activation in assay [3] is 2.07%.

Consider `CC(C)[N+](=O)[O-]`, for which, in assay [2], the call was inactive. For the same compound, the activation in assay [3] is -1.29%. For the same compound, the Potency result in assay [1] is “inactive”.

For the compound `FC(Cl)(Cl)Cl`, the activation in assay [4] is 5.32%; in assay [3] it was -3.19%. The call in [5] and in assay [2] was inactive.

On to `CCC#N`, for which, in assay [2], the compound was classed as inactive. In assay [3], the activation is -0.411%.

Consider `Clc1cccc(Cl)c1`, for which the Potency result in assay [1] is “inactive”.

Take `COP(=S)(OC)SCn1nnc2ccccc2c1=O`: the Potency result in [6] and in assay [9] was “inactive” in each case. Besides, the result in assay [7] and in assay [8] was inactive. In [4], the activation is -9.55% and -1.17%.

With `CC(=O)NNc1ccccc1`, the Potency result in assay [6] was “inactive”. Besides, the values for the activation in assay [4] and in assay [3] were 7.34% and -3.51%, respectively. Further, the outcome in assay [5] and in assay [2] was inactive.

Turning to `Cc1ccc(N)cc1Cl`, the Potency result in assay [6] and in [1] was “inactive” in each case.

For the compound `CCCC[N+](=O)[O-]`, in assay [2], the result was inactive. The activation in assay [3] is -0.886%.

As for `ClC(Br)Br`, the call in assay [2] was inactive. In addition, the Potency entry in assay [1] is “inactive”.

For `CC(C)Br`, in [2], the result was inactive. For the same compound, in assay [3], the activation is -0.0522%. Also, in assay [1], the Potency result was “inactive”.

As for `c1ccc(NNc2ccccc2)cc1`, in assay [2], the compound was classed as inactive. The activation in assay [3] is 1.06% and 0.0431%. The Potency entry in assay [1] is “inactive”.

For `O=c1ccc(=O)[nH][nH]1`, the activation in assay [4] was 2.82% and 4.44%; in [3], -0.172% and -2.47%. The outcome in assay [5] and in assay [2] was inactive.

The record behind these values is PubChem BioAssay (NCATS).
